Data reported in PubChem BioAssay AID2685 (National Center for Advancing Translational Sciences (NCATS), 2010).
Hit rate of the full screen: of about 320,000 compounds, about 2,100 (0.66%) were called active. Not shown: some 53% with an inconclusive outcome. The sample holds actives, similar compounds and a random draw of the others, so the mix is not that of the screen. Calls come from the whole dose curve; as a rule, active = well fitted inhibition curve with a large enough effect in the signal ratio, with a control signal flat (not every such curve was filed as active); inconclusive = small, poorly fitted or top-dose-only effect, or effect the other way, or a change in a side signal; inactive = flat fitted curve, though single readings scatter; the % refers to the signal ratio.

Assay: qHTS Assay for Lipid Storage Modulators in Drosophila S3 Cells;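 for cell number change: cells counted by Cell Tracker Red CMTPX staining in the red channel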; for lipid storage change, negative = inhibition: % is set by controls: 0 for no effect and ±100 for the full control effect
Details: BODIPY lipid droplet fluorescence, 18-24 h, cells fed with added oleic acid; cell number change: measured here: cell count max response; series mostly up to 46.1 µM; lipid storage change, negative = inhibition: at the top concentration
Summary of the method: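 Laser-scanning cytometry quantifies lipid droplet accumulation (500–530 nm total intensity; droplet/cell object ratio) in oleic acid-fed (400 uM added) Drosophila S3 cells treated with a concentration series. 20 uM Triacsin C defined 100% inhibition.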
Potency is the fitted concentration of half-maximal effect.

Row | SMILES | Potency | cell number change | lipid storage change, negative = inhibition | outcome
1 | O=C(NC1CCCCC1)c1ccc2c(c1)OCO2 | – | 1.32% | 3.69% (inactive) | –
2 | COC(=O)c1ccc(Cc2ccc(C(=O)OC)o2)o1 | – | 11% | 9.86% (inactive) | –
3 | Cn1cccc1C(=O)OCC(=O)Nc1cc(C(C)(C)C)nn1-c1ccccc1 | – | 10.4% | 2.46% (inactive) | –
4 | CCOC(=O)Cc1csc(NS(=O)(=O)c2ccc(C(F)(F)F)cc2)n1 | – | 3.37% | 8.18% (inactive) | –
5 | Cc1cc(NC(=O)c2ccc(C)c([N+](=O)[O-])c2)no1 | – | 0.478% | -0.109% (inactive) | –
6 | CN(C)CCCNc1oc(-c2cccc(Cl)c2)nc1C#N | 23.1 µM (active) | 5.97% | – | –
7 | COc1ccc(-n2c(=O)c(CCC(=O)N3CCN(c4ccccc4O)CC3)nc3ccccc32)cc1 | – | -25.6% | – | inactive
8 | N#Cc1nc(COc2ccc(Br)cc2)oc1N1CCCCCC1 | – | 7.38% | 17.2% [at 9.22 µM] (inactive) | –
9 | COc1ccccc1Nc1nn2c(=O)c3ccc(C(=O)NCc4cccnc4)cc3nc2s1 | – | -12.9% | 14.8% (inactive) | –
10 | COc1ccc(CN(CC(=O)NC2CCCC2)C(=O)CCC(=O)Nc2cc(C)on2)cc1 | – | 2.01% | 6.13% (inactive) | –
11 | O=C(CNC(=O)c1ccc(Br)o1)Nc1ncccc1O | – | – | 16.8% (inactive) | –
12 | Cc1ccccc1NS(=O)(=O)c1ccc(C(=O)N2CCCCCC2)cc1 | – | 4.54% | 24.1% (inactive) | –
13 | O=C(CCSc1ccccc1)Nc1ccccc1Br | – | 3.05% | -12.8% (inactive) | –
14 | Cc1ccnc(NC(=O)CCC(=O)N(CC(=O)NC(C)(C)C)c2ccc3c(c2)OCCO3)c1 | – | 5.82% | -7.53% (inactive) | –
15 | Cc1ccc2nsnc2c1NC(=O)c1ccc([N+](=O)[O-])o1 | 18.4 µM (active) | 0.87% | – | –
16 | Cc1cccc2cc3c(NC(=O)C(C)(C)C)nn(CC(C)C)c3nc12 | – | -9.6% | -8.08% (inactive) | –
17 | O=C(O)Cc1sc(Nc2cccc3ccccc23)nc1-c1ccc(F)cc1 | – | 12.9% | – | inactive
18 | O=C(NNC(=O)C1CC1)c1cc(Cl)nc2ccccc12 | – | 13.7% | 12% (inactive) | –
19 | CN=C1S/C(=C\c2c(OC)cc(OC)cc2OC)C(=O)N1C | 0.58 µM (active) | -1.21% | – | –
20 | Cc1ccc(-n2c(SCC(=O)NNC(=S)Nc3ccccc3)nc3ccccc3c2=O)cc1 | – | 9.73% | 5% (inactive) | –
21 | CCCCn1c(-c2ccc(OC)cc2)nc2c(=O)n(C)c(=O)[nH]c21 | – | 12.4% | 4.44% (inactive) | –
22 | Cc1ccc(CCNC(=O)C2CCCN(S(=O)(=O)N3CC(C)CC(C)C3)C2)cc1 (stereo not given) | – | -24.2% | -23.2% (inactive) | –
23 | CN1CCCC(OC(=O)c2cccc(S(=O)(=O)N3CCCCCC3)c2)C1 (stereo not given) | – | 5.11% | -6.87% (inactive) | –
24 | Cn1c(=O)c2c(O)c(Cc3ccccc3)c(=O)[nH]c2n(C)c1=O | – | – | – | inactive

Row | SMILES | Potency | cell number change | lipid storage change, negative = inhibition | outcome
25 | Cc1cccc(NC(=O)Nc2ccccc2)n1 | – | -19.9% | -0.183% (inactive) | –
26 | CC(=O)CCC(=O)NC1CCCc2c1cnn2-c1ccc(C(C)(C)C)cc1 (stereo not given) | 10.3 µM (active) | -14.2% | – | –
27 | NC1=NC(=O)C(CC(=O)c2ccc(Cl)cc2)S1 (stereo not given) | – | -1.82% | 3.54% (inactive) | –
28 | CC(C)N(C(=O)Cn1c(-c2ccccc2Cl)nc2ccccc21)c1ccccc1 | – | -7.06% | -6.38% (inactive) | –
29 | O=C(Nc1ccccn1)c1ccc([N+](=O)[O-])o1 | 20.6 µM (active) | -6.3% | – | –
30 | COc1ccc(CNC(=O)C(c2cccc(C)c2)N(C(=O)c2csnn2)C2CC2)cc1 (stereo not given) | 2.06 µM (active) | 16.2% | – | –
31 | Cc1cccc(CSc2nnc([C@@H]3CCCN3C(=O)OC(C)(C)C)o2)c1 | – | 6.08% | – | inactive
32 | Cc1cc(C)cc(NC(=S)N2CCC(N(C)CC3CCCO3)CC2)c1 (stereo not given) | – | 11.9% | 2.61% (inactive) | –
33 | Fc1ccc(N/N=C(/c2ccccc2)c2ccccn2)cc1 | – | 9.54% | 8.3% (inactive) | –
34 | CS(=O)(=O)N(CC(=O)Nc1cccc([N+](=O)[O-])c1)c1cccc(F)c1 | – | -2.63% | 26% (inactive) | –
35 | Cn1cc(CN2CCC(N3CCNC(=O)CC3)CC2)c(-c2ccccc2F)n1 | – | -9.69% | -10.8% (inactive) | –
36 | O=C(/C=C/c1cccs1)Nc1nc(-c2ccccc2)cs1 | – | – | – | inactive
37 | O=C(CCC1COc2ccccc2O1)NCC1COc2ccccc2O1 (stereo not given) | – | 8.2% | 10.9% (inactive) | –
38 | CCOc1ccc(NC(=O)CSc2nc3ccccc3nc2N2CCOCC2)cc1 | 20.6 µM (active) | -28% | – | –
39 | O=C1NC(=S)N/C1=C\c1ccc(N2CCOCC2)cc1 | – | – | -7.79% (inactive) | –
40 | O=C(OCC(=O)N1CCCC1)c1cc(Cl)ccc1Cl | – | 4.05% | 5.2% (inactive) | –
41 | CCN(CC)C(=O)c1sc2nc(-c3cccs3)cc(-c3ccc(Cl)cc3)c2c1N | 20.6 µM (active) | 23.2% | – | –
42 | CN(CCCCOc1ccc(F)cc1)Cc1ccccc1 | – | 9.09% | 13.9% (inactive) | –
43 | Cc1cc(-c2ccc(C)c(S(=O)(=O)N3CC(=O)Nc4ccccc43)c2)on1 | 1.03 µM (active) | 3.36% | – | –
44 | CCOC(=O)C1=C(C)N(C)C(=O)NC1c1cccc(O)c1 (stereo not given) | – | – | – | inactive
45 | COc1ccc2c(c1)sc1nc(=O)ccn12 | – | 21.5% | -19.5% (inactive) | –
46 | O=C(NC(Nc1nc2ccc([N+](=O)[O-])cc2s1)(C(F)(F)F)C(F)(F)F)c1ccccc1Cl | 5.8 µM (active) | -26.5% | – | –
47 | O=c1[nH]cnc2c1cnn2Cc1ccccc1Cl | – | – | – | inactive
48 | CCCn1c(N)c(C(=O)CN(C)CC(=O)Nc2cc(C)ccc2C)c(=O)[nH]c1=O | – | 15.5% | – | inactive
